In PubChem BioAssay (NCI) one finds growth data, which are given here for nine molecules.

Each structure is given as a SMILES string. Compounds without any hit were thinned out: in the full panel of roughly 83,000, 20% have a hit.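 For each line, cells grew in 96-well plates with the test compound present at a single concentration for 48 hours.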 Values without a mark were called inactive. Active and inactive are the calls of the source. The calls were made as follows: active = growth percent below 10; inactive = the rest.

Among the test systems are HCT-15 colon; HT29 colon; SNB-75 CNS; SNB-19 CNS; U251 CNS; PC-3 prostate; SK-MEL-5 melanoma; UACC-62 melanoma; LOX IMVI melanoma; SK-MEL-28 melanoma; SK-MEL-2 melanoma; SN12C renal; UO-31 renal; TK-10 renal; ACHN renal; CAKI-1 renal; CCRF-CEM leukemia; MOLT-4 leukemia.
What all share (assay): NCI-60 one-dose screen, 48 h (100 = growth as untreated, 0 = no growth, -100 = all killed)
Holding throughout (settings): 10 µM unless noted

For `O=C(Nc1ccc(Br)c(Cl)c1)c1cc(F)ccc1O`, the growth was 7.56% (active) in the test with HCT-15 colon; 0.733% (active) with HT29 colon; 8.82% (active) in the test on SNB-75 CNS; 19.4% with SNB-19 CNS; 12.3% in the test on U251 CNS; 5.07% (active) in the test with PC-3 prostate. Moreover, the growth with SK-MEL-5 melanoma was -90.3% (active); in the test on UACC-62 melanoma, -3.96% (active); with LOX IMVI melanoma it was -61.4% (active); with SK-MEL-28 melanoma, -7.64% (active); in the test with SK-MEL-2 melanoma it was -32.6% (active); in the test with SN12C renal, 5.56% (active). For the same molecule, the growth was -1.56% (active) in the test on UO-31 renal; 21.3% with TK-10 renal; 0.577% (active) in the test on ACHN renal; -48.8% (active) in the test on CAKI-1 renal; 6.75% (active) with CCRF-CEM leukemia; -23% (active) with MOLT-4 leukemia.
For `CCN(Cc1ccccc1)c1ccc(SC#N)cc1`, the growth was 64.8% with HCT-15 colon; 70.5% in the test with HT29 colon; 83.1% with SNB-75 CNS; 90.7% in the test with SNB-19 CNS; 81.5% with U251 CNS; 30.5% in the test on PC-3 prostate. Besides, the growth in the test with SK-MEL-5 melanoma was 93.8%; in the test on UACC-62 melanoma, 90.4%; with LOX IMVI melanoma, 49.2%; in the test with SK-MEL-28 melanoma it was 86.7%; with SK-MEL-2 melanoma, 104%; with SN12C renal it was 87.9%. The growth in the test on UO-31 renal is 32.9%; in the test on TK-10 renal, 102%; with ACHN renal, 63.5%; in the test with CAKI-1 renal, 92.6%; in the test with CCRF-CEM leukemia, 13%; with MOLT-4 leukemia it was 59.5%.
As for `COc1cccc(/C=C2\SC(N3CCN(c4ccccn4)CC3)=NC2=O)c1`, the growth was 105% in the test with HCT-15 colon; 84.7% in the test with HT29 colon; 102% with SNB-75 CNS; 99.4% in the test on SNB-19 CNS; 105% in the test on U251 CNS; 88.9% with PC-3 prostate. Also, the growth in the test with SK-MEL-5 melanoma is 97.1%; in the test on UACC-62 melanoma, 95.9%; in the test on LOX IMVI melanoma it was 94.7%; in the test with SK-MEL-28 melanoma it was 110%; with SK-MEL-2 melanoma it was 86.9%; with SN12C renal, 102%. Besides, the growth is 84.5% with UO-31 renal; 90.9% with TK-10 renal; 104% with ACHN renal; 104% with CAKI-1 renal; 63.4% in the test with CCRF-CEM leukemia; 90.4% in the test with MOLT-4 leukemia.
Consider `Cc1nc(Nc2cccnc2)sc1C(=O)/C=C/c1ccc(F)cc1`, for which the growth with HCT-15 colon was 20.4%; in the test with HT29 colon, 8.45% (active); in the test on SNB-75 CNS, 2.4% (active); in the test on SNB-19 CNS, 18.9%; in the test with U251 CNS, 12.9%; with PC-3 prostate, 27.6%. Also, the growth is 67.6% with SK-MEL-5 melanoma; 46.3% with UACC-62 melanoma; 8.41% (active) in the test with LOX IMVI melanoma; 87.6% in the test on SK-MEL-28 melanoma; 92.4% in the test on SK-MEL-2 melanoma; 5.77% (active) with SN12C renal. The growth in the test on UO-31 renal was 29.9%; with TK-10 renal it was 54%; with ACHN renal, 38.7%; in the test on CAKI-1 renal, 46.2%; in the test on CCRF-CEM leukemia, 1.27% (active); in the test with MOLT-4 leukemia, 81.7%.
`COc1ccc(-c2nc3sccn3c2-c2ccnc(NCCCNS(=O)(=O)c3ccc4ccccc4c3)n2)cc1`: the growth with HCT-15 colon is 44.9%; in the test with HT29 colon, 44.1%; with SNB-75 CNS, 85.5%; with SNB-19 CNS, 86.1%; in the test on U251 CNS it was 67.3%; in the test on PC-3 prostate, 66.8%. Also, the growth is 42.3% in the test with SK-MEL-5 melanoma; 54.5% in the test on UACC-62 melanoma; 53.9% in the test with LOX IMVI melanoma; 80% in the test with SK-MEL-28 melanoma; 84.6% in the test with SK-MEL-2 melanoma; 79.5% in the test with SN12C renal. The growth is 60.7% in the test with UO-31 renal; 89.8% in the test on TK-10 renal; 60% in the test on ACHN renal; 77.5% with CAKI-1 renal; 53.8% in the test on CCRF-CEM leukemia; 47.5% in the test with MOLT-4 leukemia.
Take `COc1ccc(C2SCC(=O)N2NC(=O)c2ccc(NC(=O)c3ccccn3)cc2)cc1OC` (configuration not stated): the growth was 107% in the test on HCT-15 colon; 97.8% in the test on HT29 colon; 84.3% in the test with SNB-75 CNS; 95.5% in the test on SNB-19 CNS; 94.2% with U251 CNS; 95.3% with PC-3 prostate. Further, the growth in the test with SK-MEL-5 melanoma was 102%; in the test on UACC-62 melanoma, 91.5%; in the test with LOX IMVI melanoma it was 99.5%; in the test on SK-MEL-28 melanoma, 104%; with SK-MEL-2 melanoma, 94.5%; in the test with SN12C renal it was 97.3%. In addition, the growth is 89.7% in the test with UO-31 renal; 90.1% in the test on TK-10 renal; 99.2% in the test on ACHN renal; 96.9% in the test on CAKI-1 renal; 101% in the test with CCRF-CEM leukemia; 92.1% with MOLT-4 leukemia.
`COc1ccc(/C=C2\C(=O)N(C(=O)c3csc(NC(C)=O)n3)N=C2C)cc1`: the growth was 103% with HCT-15 colon; 98.9% in the test on HT29 colon; 86.5% in the test with SNB-75 CNS; 102% in the test with SNB-19 CNS; 101% in the test on U251 CNS; 98.9% in the test on PC-3 prostate. For the same molecule, the growth in the test on SK-MEL-5 melanoma was 107%; in the test on UACC-62 melanoma, 108%; in the test with LOX IMVI melanoma it was 96%; in the test with SK-MEL-28 melanoma, 110%; in the test with SK-MEL-2 melanoma, 94.8%; with SN12C renal, 106%. For the same molecule, the growth was 81.9% with UO-31 renal; 102% in the test on TK-10 renal; 107% in the test with ACHN renal; 99% in the test on CAKI-1 renal; 99% in the test with CCRF-CEM leukemia; 86.9% in the test on MOLT-4 leukemia.
As for `COc1cc(OC)c(C(=O)/C=C/c2ccc(C(F)(F)F)cc2)c(OC)c1`, the growth is 29.4% in the test with HCT-15 colon; 26.9% in the test on HT29 colon; 30% in the test on SNB-75 CNS; 57.5% in the test with SNB-19 CNS; 46.2% in the test with U251 CNS; 54.5% with PC-3 prostate. Further, the growth in the test with SK-MEL-5 melanoma is 62.2%; in the test on UACC-62 melanoma it was 48.2%; in the test on LOX IMVI melanoma, 32.4%; with SK-MEL-28 melanoma it was 67.4%; in the test on SK-MEL-2 melanoma, 45.4%; in the test on SN12C renal, 41.2%. Further, the growth in the test with UO-31 renal is 56.4%; with TK-10 renal, 84.6%; in the test on ACHN renal it was 60%; in the test with CAKI-1 renal it was 79.3%; with CCRF-CEM leukemia, 25.9%; in the test with MOLT-4 leukemia it was 24%.
As to `COc1cc(NC(=O)CCl)ccc(=O)c1`, the growth was 28.6% in the test on HCT-15 colon; 70.1% in the test on HT29 colon; 72% in the test on SNB-75 CNS; 93% in the test with SNB-19 CNS; 31.9% with U251 CNS; 74.6% in the test on PC-3 prostate. In addition, the growth is 75% with SK-MEL-5 melanoma; 57.2% in the test with UACC-62 melanoma; 49.1% in the test on LOX IMVI melanoma; 85.4% in the test on SK-MEL-28 melanoma; 74.3% in the test on SK-MEL-2 melanoma; 71.7% with SN12C renal. Moreover, the growth with UO-31 renal is 64.3%; with TK-10 renal, 35.4%; in the test with ACHN renal, 74.7%; in the test on CAKI-1 renal, 31%; in the test with CCRF-CEM leukemia it was 39.7%; in the test on MOLT-4 leukemia it was 50.1%.
